Composite z-score, z-score and composite Z-score data for six compounds are collected here from PubChem BioAssay.

For experiment [1], the system named is Human papillomavirus type 1a protein E7 (residues 44-93). The experiment can be described thus: small molecules binding HPV E7 44-93 – biochemical, small-molecule microarray, residues 44-93, 635 nm fluorescence, primary screen (AID 1108).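 Further: E7 fragment applied at 1 µg/mL in TBST for 1 h at 4 C; score combines spot fluorescence with its signal to noise ratio.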 The following applies: fluorescence 635 nm, higher = more signal.
Experiment [2] is described as follows: hepatitis C replication reporter changes, two-sided – Huh7 cells, luciferase reporter, HCV replication inhibitor project, primary screen (AID 1109).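 Further: huh7 hepatoma cells harbouring a luciferase neomycin HCV replicon reporter; luciferase luminescence as measure of HCV replicon replication; test concentration not given here.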 The conditions noted are these: Huh7 HCV replicon luciferase reporter, 48 h; higher = more signal.
Experiment [3] concerns the target Left-right determination factor 2 (Homo sapiens) (UniProt O00292). The experiment can be described thus: small molecules binding LEFTY2 protein – biochemical, small-molecule microarray, 635 nm fluorescence scan, primary screen (AID 1110). The conditions noted are these: higher = more signal.
Experiment [4] addresses Calmodulin-1 (Homo sapiens) (UniProt P0DP23). Nature of the experiment: small molecules binding calmodulin-1 with EGTA – biochemical, small-molecule microarray, Cy5-labelled CALM1, profiling panel (AID 1111).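 Further: labelled calmodulin applied in Tris saline Tween buffer holding calcium plus EGTA and DTT.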 The conditions noted are these: Cy5-CALM1 binding fluorescence, higher = more signal.
For experiment [5] the target is unchanged. The experiment can be described thus: small molecules binding Ca-loaded calmodulin-1 – biochemical, small-molecule microarray, Cy5-labelled CALM1, plus calcium, artefact control for SMM control-protein annotation, profiling panel (AID 1112).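 Further: score merges spot fluorescence with signal to noise from triplicate slides.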 The following applies: Cy5-CALM1 binding fluorescence, higher = more signal.
Experiment [6] can be described thus: probe aWnt5a binding to arrayed compounds – biochemical, biotinylated probe, 635/667 nm fluorescence, primary screen (AID 1113).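 Further: score merges 667 nm fluorescence intensity with signal-to-noise per printed feature.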 The following applies: small-molecule microarray, higher = more signal.
Experiment [7] in a line: probe aShh binding to arrayed compounds – biochemical, biotinylated probe, 635/667 nm fluorescence, primary screen (AID 1114).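 Further: probe is biotin-labelled aShh protein from a stem cell growth factor screen; measures binding of labelled protein to compounds printed on the slide; score merges feature fluorescence at 667 nm with signal-to-noise.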 The following applies: small-molecule microarray, higher = more signal.
Experiment [8] can be described thus: probe aNog binding to arrayed compounds – biochemical, biotinylated probe, 635/667 nm fluorescence, primary screen (AID 1115).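 Further: probe is biotinylated aNog protein used at 0.15 µg/mL for 1 h at 4 C; z-score combines 667 nm fluorescence of each spot with its signal to noise.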 The conditions noted are these: small-molecule microarray, higher = more signal.
For experiment [9], the target named is Torsin-1A-interacting protein 1 (Homo sapiens) (UniProt Q5JTV8). Nature of the experiment: compound microarray binding of lysate hLAP1 – cell lysate, small-molecule microarray, COS7 lysate, 635/667 nm fluorescence, primary screen (AID 1116). The conditions noted are these: 635 nm fluorescence, higher = more signal.
Sequence of Torsin-1A-interacting protein 1 (Homo sapiens) (Q5JTV8 whole entry, looked up): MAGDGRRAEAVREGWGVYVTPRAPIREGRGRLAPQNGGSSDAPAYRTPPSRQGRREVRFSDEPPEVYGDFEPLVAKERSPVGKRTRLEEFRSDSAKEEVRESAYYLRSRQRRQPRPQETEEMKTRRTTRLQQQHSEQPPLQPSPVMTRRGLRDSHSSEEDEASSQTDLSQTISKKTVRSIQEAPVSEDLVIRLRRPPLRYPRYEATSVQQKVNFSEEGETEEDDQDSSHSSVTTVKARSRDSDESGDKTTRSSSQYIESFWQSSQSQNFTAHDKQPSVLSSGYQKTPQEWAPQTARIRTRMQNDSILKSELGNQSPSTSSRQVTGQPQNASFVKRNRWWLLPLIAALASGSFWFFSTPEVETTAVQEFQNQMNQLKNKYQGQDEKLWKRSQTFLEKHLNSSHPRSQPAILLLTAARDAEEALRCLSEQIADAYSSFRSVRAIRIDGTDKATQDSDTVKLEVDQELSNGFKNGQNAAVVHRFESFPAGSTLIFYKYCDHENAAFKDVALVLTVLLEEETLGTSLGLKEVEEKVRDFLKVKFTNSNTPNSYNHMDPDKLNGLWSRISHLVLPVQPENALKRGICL
In experiment [10] the target is Alpha-bungarotoxin (Bungarus multicinctus) (UniProt P60615). The experiment can be described thus: compounds binding labelled alpha-BTX control protein – biochemical, small-molecule microarray, Alexa647 label, 635/667 nm fluorescence, artefact control for SMM control protein annotation, profiling panel (AID 1117). The following applies: alpha-BTX-A647 binding fluorescence, higher = more signal.
Sequence of Alpha-bungarotoxin (Bungarus multicinctus) (P60615 whole entry, looked up): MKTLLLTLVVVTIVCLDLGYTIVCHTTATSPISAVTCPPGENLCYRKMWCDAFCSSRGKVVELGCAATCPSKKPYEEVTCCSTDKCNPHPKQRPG

The target of another experiment is Albumin (Bos taurus) (UniProt P02769). Nature of the experiment: compounds binding labelled BSA control protein – biochemical, small-molecule microarray, Alexa647 label, 635/667 nm fluorescence, artefact control for SMM control protein annotation, profiling panel (AID 1118).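 Further: score merges 667 nm emission intensity and signal-to-noise per printed compound spot.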 The following applies: BSA-A647 binding, fluorescence 635 nm, higher = more signal.
Sequence of Albumin (Bos taurus) (P02769 whole entry, looked up): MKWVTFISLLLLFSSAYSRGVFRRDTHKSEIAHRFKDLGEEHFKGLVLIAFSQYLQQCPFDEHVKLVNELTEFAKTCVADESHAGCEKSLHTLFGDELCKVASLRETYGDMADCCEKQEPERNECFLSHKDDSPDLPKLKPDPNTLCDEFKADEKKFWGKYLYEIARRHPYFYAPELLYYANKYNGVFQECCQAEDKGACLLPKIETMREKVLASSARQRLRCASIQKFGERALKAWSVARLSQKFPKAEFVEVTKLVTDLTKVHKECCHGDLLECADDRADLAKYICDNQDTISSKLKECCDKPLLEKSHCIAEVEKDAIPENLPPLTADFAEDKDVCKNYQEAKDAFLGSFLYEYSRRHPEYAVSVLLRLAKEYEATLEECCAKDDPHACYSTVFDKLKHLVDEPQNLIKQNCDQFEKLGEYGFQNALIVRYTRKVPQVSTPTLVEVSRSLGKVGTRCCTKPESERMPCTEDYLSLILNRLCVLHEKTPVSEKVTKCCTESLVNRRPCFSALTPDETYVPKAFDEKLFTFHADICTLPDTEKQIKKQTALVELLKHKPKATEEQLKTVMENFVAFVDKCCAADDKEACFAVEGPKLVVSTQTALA
The nature of experiment [11]: probe aXIP binding to arrayed compounds – biochemical, NeuroSMM set, 635/667 nm fluorescence, primary screen (AID 1119).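 Further: probe is the protein aXip251-270 applied at 1 µg/mL to compound-printed slides; binding of probe to printed compounds measured as 667 nm fluorescence plus signal to noise.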 The conditions noted are these: small-molecule microarray, higher = more signal, called active from +8 up or from −8 down.
Experiment [12] can be described thus: probe aNOTCH3 binding on compound microarray – biochemical, small-molecule microarray, 635/667 nm fluorescence, primary screen (AID 1120).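 Further: probe is a biotin-tagged antibody raised against NOTCH3 rather than NOTCH3 protein; score merges spot fluorescence near 667 nm with spot signal to noise.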 The following applies: higher = more signal.
Experiment [13] is described as follows: probe aNOTCH2 binding on compound microarray – biochemical, small-molecule microarray, 635/667 nm fluorescence, primary screen (AID 1121).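 Further: score merges feature fluorescence read at 667 nm with its signal to noise.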 The conditions noted are these: higher = more signal.
Experiment [14] has as its target Carbonic anhydrase 2 (Homo sapiens) (UniProt P00918). Nature of the experiment: compounds binding carbonic anhydrase 2 – biochemical, small-molecule microarray, Alexa647-labelled CAII, profiling panel (AID 1122). The following applies: CAII-A647 binding fluorescence, higher = more signal.
Experiment [15] can be described thus: COS7 lysate on small-molecule microarray, probe aHis, 635 nm (AID 1123).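 Further: z-score combines 667nm fluorescence intensity with signal-to-noise per printed compound spot.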 The conditions noted are these: COS7 cell lysate, fluorescence, higher = more signal.
A short description of experiment [16]: probe aLAP1 signal on lysate-treated microarray – cell lysate, small-molecule microarray, COS7 lysate, primary screen (AID 1124).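 Further: lysate comes from COS7 cells expressing LAP1 and is applied at 0.3 µg/mL; score merges spot fluorescence near 667 nm with signal-to-noise over triplicate slides.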 The following applies: probe aLAP1, fluorescence, higher = more signal.
A further experiment relates to Sam68 (KHDRBS1). Nature of the experiment: compounds binding KHDRBS1 protein – biochemical, small-molecule microarray, 635 nm fluorescence, primary screen (AID 1125).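 Further: score merges 667 nm channel intensity with signal to noise over triplicate slides.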 The following applies: higher = more signal.
Experiment [17] has as its system Chordin-like protein 2 (CHRDL2). The experiment can be described thus: compounds binding chordin-like 2 – biochemical, small-molecule microarray, 635 nm fluorescence, primary screen (AID 1126).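 Further: printed compound slides probed with Chrdl2 protein at 4 µg/mL for 1 h at 4 C; score merges 667 nm emission intensity with signal to noise over three replicate slides.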 The conditions noted are these: fluorescence 635 nm, higher = more signal.
Experiment [18] concerns the target Concanavalin-A (Canavalia ensiformis) (UniProt P02866). The experiment can be described thus: compounds binding concanavalin A lectin – biochemical, small-molecule microarray, Alexa647 label, 635 nm, artefact control for SMM control protein annotation, primary screen (AID 1127).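 Further: z combines 667 nm emission intensity with signal-to-noise across three replicate slides.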 The conditions noted are these: ConA-A647 binding fluorescence, higher = more signal.

Each structure is given as a SMILES string. Active and inactive are the calls of the source.

Sequence of Left-right determination factor 2 (Homo sapiens) (O00292 whole entry, looked up): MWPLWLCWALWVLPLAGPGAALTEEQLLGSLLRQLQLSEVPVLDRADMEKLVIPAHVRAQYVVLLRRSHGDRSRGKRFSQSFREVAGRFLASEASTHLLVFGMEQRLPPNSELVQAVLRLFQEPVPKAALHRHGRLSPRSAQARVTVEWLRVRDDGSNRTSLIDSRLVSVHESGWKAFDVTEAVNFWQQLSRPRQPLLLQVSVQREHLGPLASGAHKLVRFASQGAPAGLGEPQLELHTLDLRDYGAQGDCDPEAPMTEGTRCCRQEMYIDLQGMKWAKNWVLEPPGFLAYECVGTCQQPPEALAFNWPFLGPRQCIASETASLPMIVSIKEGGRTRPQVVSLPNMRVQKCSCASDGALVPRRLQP
Sequence of Concanavalin-A (Canavalia ensiformis) (P02866 whole entry, looked up): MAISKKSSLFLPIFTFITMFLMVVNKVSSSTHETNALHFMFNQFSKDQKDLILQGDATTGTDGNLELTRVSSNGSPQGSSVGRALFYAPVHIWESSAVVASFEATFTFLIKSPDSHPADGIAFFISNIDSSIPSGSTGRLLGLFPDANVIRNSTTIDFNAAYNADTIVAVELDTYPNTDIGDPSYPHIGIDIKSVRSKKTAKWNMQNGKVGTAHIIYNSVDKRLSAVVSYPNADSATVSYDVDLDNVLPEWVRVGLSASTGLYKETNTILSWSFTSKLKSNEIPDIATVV

On to `COCCCNC(=O)[C@@H]1c2ccccc2C(=O)N(C2CCCCC2)[C@H]1c1ccc(CO)cc1`, for which the composite z-score in experiment [1] is -0.093; in experiment [3] it was -1.22; in experiment [4], -0.28; in experiment [5] it was 0.716; in experiment [6], -0.124; in [7], -0.0769. In addition, the composite z-score in experiment [8] is -0.0633; in experiment [9], 1.25; in experiment [10] it was -1.08; with Albumin (Bos taurus), -0.527; in experiment [12], -0.27; in experiment [13], -0.106. Moreover, the composite z-score is 0.471 in experiment [14]; 1.08 in experiment [15]; 0.0117 in experiment [16]; -0.724 with Sam68 (KHDRBS1); -1.23 in [17]; -0.247 in experiment [18]. For the same compound, the z-score in experiment [2] was -1.27. Moreover, in [11], the composite Z-score was -1.17 (inactive).

On to `COc1cc2c(cc1O)C(c1ccc(CN3CCCC3)cc1)N(Cc1ccc([N+](=O)[O-])o1)CC2` (stereo not given), for which the composite z-score in experiment [1] is -1.17; in experiment [3], 0.313; in experiment [4], 0.383; in experiment [5], 0.958; in experiment [6] it was -0.167; in [7] it was -0.193. Further, the composite z-score is 0.0692 in experiment [8]; 1.12 in experiment [9]; 0.951 in experiment [10]; 0.847 in the experiment with Albumin (Bos taurus); 0.0469 in experiment [12]; -0.0959 in experiment [13]. In addition, the composite z-score in [14] was 0.91; in [15], 0.542; in [16], 0.774; with Sam68 (KHDRBS1) it was -0.768; in experiment [17], -0.881; in [18] it was 0.387. For the same compound, the z-score in experiment [2] is -1.05. Further, in [11], the composite Z-score was 0.27 (inactive).

Take `COCCOC(=O)N1C(=O)[C@@]2(c3cc(C#CC4(O)CCCCCC4)ccc31)[C@H](C(=O)NC[C@H](O)c1ccccc1)[C@H]1C(=O)O[C@H](c3ccccc3)[C@H](c3ccccc3)N1[C@@H]2c1ccc(O)cc1`: the composite z-score in experiment [1] is -0.132; in experiment [3], 0.0174; in experiment [4], 1.37; in experiment [5] it was -0.112; in [6], 0.0718; in [7], -0.0055. Further, the composite z-score was -0.111 in [8]; 1.14 in experiment [9]; 1.61 in experiment [10]; 0.456 in the experiment with Albumin (Bos taurus); -0.0362 in [12]; -0.0846 in experiment [13]. Further, the composite z-score was 0.618 in [14]; 1.51 in experiment [15]; 1.42 in experiment [16]; 1.16 with Sam68 (KHDRBS1); -0.112 in [17]; 1.09 in [18]. Besides, the z-score in [2] is -0.68. Also, in experiment [11], the composite Z-score is -0.275 (inactive).

On to `C=C(CC1([C@@H](NP(=O)(c2ccccc2)c2ccccc2)[C@H]2C[C@@H]2CCN(C(=O)OCC)S(=O)(=O)c2ccc(C)cc2)CC1)c1ccccc1`, for which the composite z-score is 1.39 in experiment [1]; -0.763 in experiment [3]; 1.88 in experiment [4]; 1.07 in [5]; 0.0267 in experiment [6]; 0.935 in experiment [7]. Further, the composite z-score in experiment [8] came out at 1.06; in [9], 0.379; in [10], 0.749; in the experiment with Albumin (Bos taurus), 0.963; in experiment [12], 0.6; in experiment [13], 0.354. The composite z-score is 0.355 in experiment [14]; 2.65 in experiment [15]; 0.319 in experiment [16]; 0.981 in the experiment on Sam68 (KHDRBS1); -0.845 in experiment [17]; 0.74 in experiment [18]. Moreover, in [2], the z-score is -2.09. In addition, the composite Z-score in experiment [11] is 0.39 (inactive).

In the case of `C=CCC(OC(C)=O)[C@@H]1[C@@H](N(Cc2cccc3ccccc23)C(=O)c2ccc(C)cc2)c2cc(OCCCO)ccc2N1C(=O)c1ccc2ccccc2n1` (stereo not given in full), the composite z-score is -0.139 in [1]; -0.0457 in experiment [3]; -0.388 in experiment [4]; -0.195 in experiment [5]; -0.147 in experiment [6]; -0.341 in experiment [7]. Also, the composite z-score in experiment [8] was -0.555; in experiment [9], 0.482; in experiment [10], 1.46; in the experiment with Albumin (Bos taurus), 0.526; in experiment [12] it was 0.366; in experiment [13], 0.0239. Besides, the composite z-score in experiment [14] was 0.246; in experiment [15] it was 0.72; in experiment [16], 0.158; with Sam68 (KHDRBS1), 0.478; in experiment [17], 0.618; in experiment [18], -0.202. Further, the z-score in [2] is -0.614. In addition, the composite Z-score in [11] was -0.104 (inactive).

With `CN(C)C(=O)[C@@]1(CCS(=O)(=O)c2ccccc2)N=C(c2ccc(OCCCO)cc2)O[C@H]1c1ccccc1N=[N+]=[N-]`, the composite z-score in experiment [1] was 1.43; in [3] it was 0.258; in experiment [4] it was -0.038; in [5] it was -0.0024; in experiment [6] it was 0.0445; in [7], 0.199. Also, the composite z-score in [8] is -0.484; in experiment [9], 1.56; in experiment [10] it was 0.901; with Albumin (Bos taurus), 0.856; in [12], 0.488; in experiment [13] it was -0.112. Besides, the composite z-score is 0.669 in experiment [14]; 2.13 in [15]; 0.521 in [16]; 1.29 in the experiment on Sam68 (KHDRBS1); -0.0717 in [17]; 0.972 in [18]. Also, the z-score in [2] was -0.235. Also, the composite Z-score in experiment [11] is -0.288 (inactive).
